According to PubChem BioAssay AID1159580 (chemical genetic matrix, 2015):
Hit rate of the full screen: of about 5,500 compounds, about 2,000 (36%) were called active. Inconclusive results (about 18%) are left out. No stated cut-off is given here; in the data, active means normalized growth mostly below about 0.91 (no sharp cut-off); inconclusive means no clear call, values can overlap the other calls; inactive means mostly above about 0.92. The list shows a part of the results.

Assay: chemical genetic growth profiling, strain panel (AID 1159580);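 further: tested at 20 µM; growth read once vehicle control cultures reached saturation at 30 °C; 1 = growth at the plate median or of vehicle wells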
Details: growth OD

Measured: normalized growth

CC(C)(S)[C@@H](N)C(=O)O
inactive: S. cerevisiae deletion strains, locus YJR043C, strain POL32, stronger effect = lower value 1 | S. cerevisiae deletion strains, locus YJR066W, strain TOR1, stronger effect = lower value 0.952 | S. cerevisiae deletion strains, locus YKL009W, strain mrt4, stronger effect = lower value 0.988 | S. cerevisiae deletion strains, locus YKL068W, stronger effect = lower value 0.995 | S. cerevisiae deletion strains, locus YKL085W, strain MDH1 (second series), stronger effect = lower value 0.993 | S. cerevisiae deletion strains, locus YKL085W, strain MDH1, stronger effect = lower value 0.993 | S. cerevisiae deletion strains, locus YKL160W, strain elf1, stronger effect = lower value 1.03 | S. cerevisiae deletion strains, locus YKL190W, strain CNB1, stronger effect = lower value 0.999 | S. cerevisiae deletion strains, locus YKR001C, strain vps1, stronger effect = lower value 0.988 | S. cerevisiae deletion strains, locus YKR026C, strain gcn3, stronger effect = lower value 0.994 | S. cerevisiae deletion strains, locus YKR091W, strain srl3, stronger effect = lower value 1 | S. cerevisiae deletion strains, locus YLL001W, strain dnm1, stronger effect = lower value 1.02 | S. cerevisiae deletion strains, locus YLL026W, stronger effect = lower value 1.01 | S. cerevisiae deletion strains, locus YLL041C, strain sdh2, stronger effect = lower value 1 | S. cerevisiae deletion strains, locus YLR027C, strain aat2, stronger effect = lower value 0.995 | S. cerevisiae deletion strains, locus YLR039C, strain RIC1, stronger effect = lower value 1.02 | S. cerevisiae deletion strains, locus YLR058C, strain SHM2, stronger effect = lower value 1.01 | S. cerevisiae deletion strains, locus YLR102C, strain apc9, stronger effect = lower value 0.992 | S. cerevisiae deletion strains, locus YLR113W, strain HOG1, stronger effect = lower value 0.99 | S. cerevisiae deletion strains, locus YLR221C, strain rsa3, stronger effect = lower value 1 | S. cerevisiae deletion strains, locus YLR258W, strain gsy2, stronger effect = lower value 1 | S. cerevisiae deletion strains, locus YLR262C, strain YPT6 (second series), stronger effect = lower value 1.02 | S. cerevisiae deletion strains, locus YLR262C, strain YPT6, stronger effect = lower value 1 | S. cerevisiae deletion strains, locus YLR268W, strain sec22, stronger effect = lower value 0.969 | S. cerevisiae deletion strains, locus YLR320W, strain mms22, stronger effect = lower value 1.04 | S. cerevisiae deletion strains, locus YLR330W, strain CHS5, stronger effect = lower value 1.01 | S. cerevisiae deletion strains, locus YLR342W, strain FKS1 (second series), stronger effect = lower value 1.03 | S. cerevisiae deletion strains, locus YLR342W, strain FKS1, stronger effect = lower value 1.01 | S. cerevisiae deletion strains, locus YLR357W, strain rsc2, stronger effect = lower value 1 | S. cerevisiae deletion strains, locus YLR370C, strain arc18, stronger effect = lower value 1 | S. cerevisiae deletion strains, locus YLR371W, strain rom2, stronger effect = lower value 0.994 | S. cerevisiae deletion strains, locus YLR384C, strain iki3, stronger effect = lower value 0.993 | S. cerevisiae deletion strains, locus YLR418C, strain cdc73, stronger effect = lower value 0.98 | S. cerevisiae deletion strains, locus YML016C, strain PPZ1, stronger effect = lower value 1.02 | S. cerevisiae deletion strains, locus YML032C, strain rad52, stronger effect = lower value 0.991 | S. cerevisiae deletion strains, locus YML120C, strain ndi1, stronger effect = lower value 0.998 | S. cerevisiae deletion strains, locus YML124C, strain tub3, stronger effect = lower value 0.994 | S. cerevisiae deletion strains, locus YMR058W, strain fet3, stronger effect = lower value 1.01 | S. cerevisiae deletion strains, locus YMR078C, strain ctf18, stronger effect = lower value 0.988 | S. cerevisiae deletion strains, locus YMR125W, strain sto1, stronger effect = lower value 1 | S. cerevisiae deletion strains, locus YMR129W, stronger effect = lower value 0.996 | S. cerevisiae deletion strains, locus YMR205C, strain PFK2, stronger effect = lower value 1.04 | S. cerevisiae deletion strains, locus YMR223W, strain ubp8, stronger effect = lower value 0.999 | S. cerevisiae deletion strains, locus YMR231W, strain pep5, stronger effect = lower value 0.999 | S. cerevisiae deletion strains, locus YMR307W, strain GAS1, stronger effect = lower value 1.01 | S. cerevisiae deletion strains, locus YNL067W, strain RPL9B, stronger effect = lower value 0.993 | S. cerevisiae deletion strains, locus YNL071W, strain lat1, stronger effect = lower value 1 | S. cerevisiae deletion strains, locus YNL183C, strain NPR1, stronger effect = lower value 0.964 | S. cerevisiae deletion strains, locus YNL209W, strain ssb2, stronger effect = lower value 0.997 | S. cerevisiae deletion strains, locus YNL233W, strain BNI4, stronger effect = lower value 1.02 | S. cerevisiae deletion strains, locus YNL248C, strain rpa49, stronger effect = lower value 1 | S. cerevisiae deletion strains, locus YNL250W, strain rad50, stronger effect = lower value 0.985 | S. cerevisiae deletion strains, locus YNL271C, strain bni1, stronger effect = lower value 0.988 | S. cerevisiae deletion strains, locus YNL298W, strain CLA4, stronger effect = lower value 0.991 | S. cerevisiae deletion strains, locus YNL307C, strain MCK1, stronger effect = lower value 0.992 | S. cerevisiae deletion strains, locus YNL322C, strain KRE1 (second series), stronger effect = lower value 1.01 | S. cerevisiae deletion strains, locus YNR049C, strain mso1, stronger effect = lower value 0.997 | S. cerevisiae deletion strains, locus YNR052C, strain pop2, stronger effect = lower value 0.988 | S. cerevisiae deletion strains, locus YOL006C, strain TOP1, stronger effect = lower value 1.08 | S. cerevisiae deletion strains, locus YOL012C, strain htz1 0.654 | S. cerevisiae deletion strains, locus YOL147C, strain pex11, stronger effect = lower value 0.984 | S. cerevisiae deletion strains, locus YOR001W, strain rrp6, stronger effect = lower value 0.989 | S. cerevisiae deletion strains, locus YOR061W, strain CKA2, stronger effect = lower value 1.01 | S. cerevisiae deletion strains, locus YOR069W, strain VPS5, stronger effect = lower value 1 | S. cerevisiae deletion strains, locus YOR070C, strain gyp1, stronger effect = lower value 1.01 | S. cerevisiae deletion strains, locus YOR080W, strain dia2, stronger effect = lower value 1 | S. cerevisiae deletion strains, locus YOR083W, strain WHI5, stronger effect = lower value 1.04 | S. cerevisiae deletion strains, locus YOR106W, strain vam3, stronger effect = lower value 1.03 | S. cerevisiae deletion strains, locus YOR136W, strain idh2, stronger effect = lower value 0.994 | S. cerevisiae deletion strains, locus YOR144C, strain elg1, stronger effect = lower value 0.992 | S. cerevisiae deletion strains, locus YOR184W, strain ser1, stronger effect = lower value 1.01 | S. cerevisiae deletion strains, locus YOR231W, strain MKK1, stronger effect = lower value 1.01 | S. cerevisiae deletion strains, locus YOR265W, strain rbl2, stronger effect = lower value 1 | S. cerevisiae deletion strains, locus YOR270C, strain vph1, stronger effect = lower value 0.989 | S. cerevisiae deletion strains, locus YOR290C, strain snf2, stronger effect = lower value 1.04 | S. cerevisiae deletion strains, locus YOR316C, strain cot1, stronger effect = lower value 0.993 | S. cerevisiae deletion strains, locus YPL051W, strain arl3, stronger effect = lower value 1.02 | S. cerevisiae deletion strains, locus YPL078C, strain atp4, stronger effect = lower value 1.01 | S. cerevisiae deletion strains, locus YPL106C, strain sse1, stronger effect = lower value 1.03 | S. cerevisiae deletion strains, locus YPL240C, strain hsp82, stronger effect = lower value 0.988 | S. cerevisiae deletion strains, locus YPL241C, strain CIN2, stronger effect = lower value 1.01 | S. cerevisiae deletion strains, locus YPL256C, strain CLN2, stronger effect = lower value 0.986 | S. cerevisiae deletion strains, locus YPR119W, strain clb2, stronger effect = lower value 1 | S. cerevisiae deletion strains, locus YPR141C, strain kar3, stronger effect = lower value 0.993 | S. cerevisiae deletion strains, locus YPR163C, strain tif3, stronger effect = lower value 0.991 | S. cerevisiae deletion strains, locus YPR167C, strain met16, stronger effect = lower value 0.991 | S. cerevisiae deletion strains, strain wtn01, stronger effect = lower value 0.976 | S. cerevisiae strains, strain wild type, stronger effect = lower value 1.01
